# Sampled rows, rich in hits. Any-hit rate of the full collection: about 3.6%.
# mHTT-CaM PPI inh = mutant huntingtin-calmodulin interaction inhibitors – biochemical, AlphaScreen, primary screen; P42858; AlphaScreen His-mHTT/GST-CaM binding, luminescence; inhibition, % at 15 µM; 3.6% of 190,000 active; AID 1671202, 2021
# Pf apPOL block = Pf-apPOL inhibitors, biochemical, fluorescence. Recombinant Pf-apPOL, molecular beacon fluorescence, 1.5 h. Plasmodium falciparum apicoplast DNA polymerase (apPOL). inhibition, % at 10 µM. 0.25% of 210,000 active
# Numbers stand for hits; – = inactive; · = no result shown. Cut-off read from the data, not from the text of the source: active = inhibition above about 50%; inactive = the rest.
SMILES,mHTT-CaM PPI inh,Pf apPOL block
CC(C)c1ccc(CN2CC(C(=O)Nc3nc4ccccc4s3)CC2=O)cc1 (centres undefined),100.0,–
CCOc1cccc2cc(C(=O)Nc3nccs3)c(=Nc3ccccc3C)oc12,–,–
CCSc1ccccc1C(=O)Nc1nnc(C2CCCCC2)o1,–,–
O=C(c1ccc2c(c1)nc1n2CCCCC1)N1CCC2(CC1)OCCO2,–,–
CSc1nc2c(c(Nc3ccc4c(c3)OCCO4)n1)CCC2,–,–
O=C(c1cc2c(s1)CCC(C(=O)N1CCCCC1)C2)N1CCOCC1 (centres undefined),–,–
COc1ccccc1/C=c1\sc2ncnn2c1=O,–,–
Cc1cccc(CN2Cc3cccc4c3[C@H](C=CC4)CC2=O)c1,100,–
COc1ccc([N+](=O)[O-])cc1NC(=O)C1CCCCC1,–,–
Cc1cc(C)c(S(=O)(=O)NCCC2CCN(C(=O)c3ccccc3)CC2)cc1C,64,–
O=C(NC1CC1)c1nnc(N2CCN(c3ccccc3Cl)CC2)c2ccccc12,–,–
COc1cccc(C(=O)N2CCC(CCOc3ccccc3)CC2)c1,–,–
C=CS(=O)(=O)c1sc(Cl)c(N2CCOCC2)c1[N+](=O)[O-],60,–
O=C(O)C(O)C12CC3CC(CC(Br)(C3)C1)C2 (centres undefined),–,–
Cc1cc(C2CCCN2C(=O)c2c(Br)cnn2C)on1 (centres undefined),–,–
COc1cc(Cn2nc(C)c3cnn(C(C)(C)C)c3c2=O)cc(OC)c1,–,–
O=C(CN1c2ccccc2Sc2ccccc21)NN=Cc1ccco1,·,62
N#CC(C#N)=C1c2cc(S(N)(=O)=O)cc([N+](=O)[O-])c2-c2c1cc(S(N)(=O)=O)cc2[N+](=O)[O-],·,–
COc1ccc(C(=O)N2CCCC3(C2)Nc2ccccc2NC3=NC2CCCC2)c(OC)c1 (centres undefined),–,–
O=[N+]([O-])c1cc(Cc2ccccc2)ccc1O,–,–
COC(=O)c1ccc(NC(=O)C(=O)NCc2ccc3c(c2)OCO3)cc1,–,–
NS(=O)(=O)c1ccc(NS(=O)(=O)c2ccc(NC(=O)Nc3ccccc3)cc2)cc1,96,–
CC1=C(C(=O)Nc2ccc(F)c(F)c2)C(c2ccccc2F)NC(=O)N1 (centres undefined),–,–
Cc1cc(Nc2ccc(N(C)C)cc2)c2cc(Cl)ccc2n1,73,–
CC(C)(C)c1csc(NC(=O)c2ccc3ncsc3c2)n1,–,–
SMILES,mHTT-CaM PPI inh,Pf apPOL block
CCN(CC)Cc1c(O)ccc2c1OC(=Cc1ccc(Br)cc1)C2=O,58,–
Cc1cc(-c2ccccc2)nc2cc(C(=O)N3CCOCC3)nn12,–,–
O=C(NCCC1=CCCCC1)c1ncn[nH]1,93.9,–
Cc1ccc(NC(=O)C2CCc3sc(C(=O)N(C)C)cc3C2)cc1C (centres undefined),–,–
COc1ccccc1NC(=O)CN1CCC2(CC1)N=C(c1cccc(C)c1)C(=O)N2,50.3,–
CC(C)(C)c1ccc(O)c(N=C/C=C/c2ccc([N+](=O)[O-])cc2)c1,–,–
CCC(=O)N1CCc2sc(C(=O)N3CCN(CC)CC3)cc2C1,–,–
Cc1scc2nc(C(=O)N3CCN(C4CCCCC4)CC3)nc(N3CCCC3)c12,–,–
COc1ccc(Cl)cc1S(=O)(=O)N1CCC(c2nc3ccncc3n2C)C1 (centres undefined),–,–
Cc1ccc(CN2C(=O)C(=O)c3cc(Cl)ccc32)cc1,62.0,–
Cc1ccc2c(Nc3ccc(C)c(F)c3)c(-c3nc(C)no3)cnc2n1,–,–
Cn1nc(COCc2ccccc2)c2c1CCN(C(=O)Nc1cccc(F)c1)C2,–,–
Cc1csc(-c2ccc(N3CCN(C(=O)c4ccccc4C)CC3)nc2)n1,–,–
Cc1ccc(CC(=O)N2CCc3c(c(COCc4ccccc4F)nn3C)C2)cc1,–,–
O=[N+]([O-])c1ccc(/C=C/CNc2cccc(F)c2)o1,59,–
O=C(c1ccc(F)c(F)c1)N1CCOC(c2ccccc2)C1 (centres undefined),–,–
O=C(Cc1csc(NC(=O)c2cccs2)n1)NO,–,72
N=C1S/C(=C\c2ccc(-c3ccc(F)c(Cl)c3)o2)C(=O)N1c1nccs1,–,–
Nc1ccc2oc(-c3cc(I)ccc3Cl)nc2c1,–,–
COc1ccc(/C=C2\SC(=Nc3cc(C)cc(C)c3)NC2=O)cc1,–,–
CC(=O)C1=C(C)NC(C)=C(C(C)=O)C1c1cccc([N+](=O)[O-])c1,·,–
CCN(CC)CCCNC(=O)Cc1cn(C)c2ccccc12,–,–
COC(=O)c1ccc(NC(=O)Cc2csc(NC(=O)Nc3ccccc3OC)n2)cc1,–,–
O=C(NCCSc1c[nH]c2ccccc12)c1ccc(Cl)cc1,–,–
Cc1ccc(C2CC(c3ccc(C)cc3C)=NN2C(=O)CN2CCOCC2)cc1 (centres undefined),76,–
SMILES,mHTT-CaM PPI inh,Pf apPOL block
O=C(NC1CCCC1)N1CCCCC1c1nncn1CC1CC1 (centres undefined),–,–
CCc1ccc(C2N(c3ccc(Cl)cc3)C(=O)C3CCCN32)cc1 (centres undefined),–,–
CCc1onc(C)c1C1CCCN1Cc1ccc(N(CC)CC)cc1 (centres undefined),67.4,–
Cc1ccc(NC(N)=Nc2nc(C)cc(N3CCCCC3)n2)c(C)c1,–,–
Cc1cc(C2CCCN2C(=O)c2cc(-c3ccc(Cl)cc3)on2)on1 (centres undefined),–,–
Cc1ccc(NC(=O)c2cn(C)c(=O)c3ccccc23)c(Br)c1,–,–
O=[N+]([O-])c1ccc(N2N=C(c3ccc(O)cc3)CC2c2ccc(F)cc2)cc1 (centres undefined),98.0,–
CC(=O)NC(c1ccco1)c1ccc2cccnc2c1O (centres undefined),100,–
OCC1(CO)COC(c2ccccc2)OC1,–,–
COc1ccc(C)cc1NC(=O)C1c2ccccc2C(=O)N(C)C1c1cccs1 (centres undefined),–,–
O=C(Nc1nnc2ccccn12)c1cc(F)cc(F)c1,82,–
CSc1ccc(C2Nc3ccccc3NC3=C2C(=O)CC(c2ccccc2)C3)cc1 (centres undefined),–,–
Nc1nc2ccccc2n1Cc1ccc(Br)cc1,–,–
COc1ccc(C(=O)N2CCCC(c3cccc(C(=O)N(C)Cc4ccco4)c3)C2)cc1 (centres undefined),–,–
CN(C)C(=O)c1cc2cccc3c2n1CCS3,–,–
O=[N+]([O-])c1ccc(N2CCSCC2)nc1,–,66
O=C(O)C(O)Cc1ccc(O)c(O)c1 (centres undefined),·,84
Cc1ccccc1-n1nc2c(c1NC(=O)Cc1ccccc1)CS(=O)(=O)C2,–,–
COc1cc(C2Oc3ccccc3C3CC(c4cccs4)=NN32)cc(OC)c1O (centres undefined),–,–
COC(=O)c1ccc(CN2CC(c3nc(-c4cccs4)no3)C2)o1,–,–
